Measurements reported in the supplement of paper PMC12067093, “Discovery and optimisation of a covalent ligand for TRIM25 and its application to targeted protein ubiquitination” (Chemical Science, 2025).
Targets with the largest changes are over-represented here; the source holds about 21,000 in all.

What follows are targets tested with CC1Cc2ccccc2N1C(=O)C1CCCN(C1)C(=O)CCl (mixture of isomers) [TRIM25 ligand 11 (diastereomer mixture)] (assay: probe-labelled cysteine peptide fold change vs DMSO (competition) (log2 fold change); higher = less target engagement (more negative = stronger competition)). Conditions: 10 µM; THP-1; incubation time: 4 h.
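Note: competitive chemoproteomic profiling in live THP-1 cells with an iodoacetamide desthiobiotin (IA-DTB) probe, comparing probe-labelled peptide intensities in compound-treated cells against DMSO-treated controls.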

Sequence of UniProt O43583 (O43583 whole entry, looked up): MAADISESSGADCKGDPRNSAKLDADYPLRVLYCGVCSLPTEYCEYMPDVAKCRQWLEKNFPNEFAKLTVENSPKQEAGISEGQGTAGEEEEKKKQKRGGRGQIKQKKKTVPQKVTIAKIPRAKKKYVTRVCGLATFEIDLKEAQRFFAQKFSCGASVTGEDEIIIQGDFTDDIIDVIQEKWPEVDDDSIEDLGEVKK
Sequence of UniProt O00571 (O00571 whole entry, looked up): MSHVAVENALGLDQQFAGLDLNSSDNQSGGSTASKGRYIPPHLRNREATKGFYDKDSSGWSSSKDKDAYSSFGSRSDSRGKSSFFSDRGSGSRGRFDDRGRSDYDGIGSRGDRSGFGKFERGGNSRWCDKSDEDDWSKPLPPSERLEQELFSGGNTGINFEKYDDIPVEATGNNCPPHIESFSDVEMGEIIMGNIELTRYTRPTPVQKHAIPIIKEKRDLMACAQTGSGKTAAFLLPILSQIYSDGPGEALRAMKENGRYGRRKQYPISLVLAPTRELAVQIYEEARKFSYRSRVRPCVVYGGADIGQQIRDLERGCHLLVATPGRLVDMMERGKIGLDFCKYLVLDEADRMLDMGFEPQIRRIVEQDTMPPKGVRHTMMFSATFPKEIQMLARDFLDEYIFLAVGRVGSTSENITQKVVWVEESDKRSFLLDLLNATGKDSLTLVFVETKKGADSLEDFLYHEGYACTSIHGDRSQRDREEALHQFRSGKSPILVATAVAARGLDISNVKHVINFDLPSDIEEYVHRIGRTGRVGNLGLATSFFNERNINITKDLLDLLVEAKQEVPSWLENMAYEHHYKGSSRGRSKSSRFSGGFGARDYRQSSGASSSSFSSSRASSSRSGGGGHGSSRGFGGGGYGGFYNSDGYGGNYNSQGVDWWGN
Sequence of UniProt P26358 (P26358 whole entry, looked up): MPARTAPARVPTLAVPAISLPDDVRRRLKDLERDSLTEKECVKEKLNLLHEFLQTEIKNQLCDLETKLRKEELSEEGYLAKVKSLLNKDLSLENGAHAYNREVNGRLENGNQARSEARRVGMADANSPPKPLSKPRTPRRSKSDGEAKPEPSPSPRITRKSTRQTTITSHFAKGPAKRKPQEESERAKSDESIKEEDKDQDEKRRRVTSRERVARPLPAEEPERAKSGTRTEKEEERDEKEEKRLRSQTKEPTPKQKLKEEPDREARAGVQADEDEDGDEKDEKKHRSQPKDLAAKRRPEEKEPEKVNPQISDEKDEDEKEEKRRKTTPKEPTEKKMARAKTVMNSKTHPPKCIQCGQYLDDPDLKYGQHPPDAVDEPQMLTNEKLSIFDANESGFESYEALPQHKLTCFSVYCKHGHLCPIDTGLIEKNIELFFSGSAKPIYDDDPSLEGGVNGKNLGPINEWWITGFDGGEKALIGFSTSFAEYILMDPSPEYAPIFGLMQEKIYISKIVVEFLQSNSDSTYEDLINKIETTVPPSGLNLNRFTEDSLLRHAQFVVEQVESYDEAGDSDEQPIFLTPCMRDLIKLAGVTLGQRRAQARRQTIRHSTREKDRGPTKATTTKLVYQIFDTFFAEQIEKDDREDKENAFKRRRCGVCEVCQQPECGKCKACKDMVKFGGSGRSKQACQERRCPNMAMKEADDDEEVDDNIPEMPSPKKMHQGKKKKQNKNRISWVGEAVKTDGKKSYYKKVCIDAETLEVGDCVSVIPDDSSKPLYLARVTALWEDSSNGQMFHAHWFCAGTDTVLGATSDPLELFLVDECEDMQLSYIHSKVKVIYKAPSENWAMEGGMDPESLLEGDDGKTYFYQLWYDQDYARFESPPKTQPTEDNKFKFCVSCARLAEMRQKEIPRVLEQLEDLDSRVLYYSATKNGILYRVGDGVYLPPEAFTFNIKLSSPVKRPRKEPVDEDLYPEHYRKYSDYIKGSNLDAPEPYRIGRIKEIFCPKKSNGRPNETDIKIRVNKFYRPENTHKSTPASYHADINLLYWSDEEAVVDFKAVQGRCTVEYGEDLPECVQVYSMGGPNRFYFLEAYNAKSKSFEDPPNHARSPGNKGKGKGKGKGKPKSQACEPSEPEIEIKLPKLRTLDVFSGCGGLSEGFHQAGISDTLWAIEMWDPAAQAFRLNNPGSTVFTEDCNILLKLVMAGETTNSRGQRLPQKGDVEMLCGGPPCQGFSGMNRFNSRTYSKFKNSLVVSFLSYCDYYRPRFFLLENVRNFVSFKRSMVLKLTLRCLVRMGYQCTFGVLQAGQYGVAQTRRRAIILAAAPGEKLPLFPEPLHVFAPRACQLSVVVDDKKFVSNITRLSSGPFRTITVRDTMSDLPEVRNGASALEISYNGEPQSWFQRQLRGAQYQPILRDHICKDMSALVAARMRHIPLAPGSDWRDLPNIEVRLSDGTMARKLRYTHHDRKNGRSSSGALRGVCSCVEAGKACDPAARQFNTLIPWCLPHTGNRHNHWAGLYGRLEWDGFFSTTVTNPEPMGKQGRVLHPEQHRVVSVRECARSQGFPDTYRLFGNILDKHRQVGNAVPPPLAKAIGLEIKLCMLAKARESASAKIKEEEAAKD
Sequence of UniProt P26196 (P26196 whole entry, looked up): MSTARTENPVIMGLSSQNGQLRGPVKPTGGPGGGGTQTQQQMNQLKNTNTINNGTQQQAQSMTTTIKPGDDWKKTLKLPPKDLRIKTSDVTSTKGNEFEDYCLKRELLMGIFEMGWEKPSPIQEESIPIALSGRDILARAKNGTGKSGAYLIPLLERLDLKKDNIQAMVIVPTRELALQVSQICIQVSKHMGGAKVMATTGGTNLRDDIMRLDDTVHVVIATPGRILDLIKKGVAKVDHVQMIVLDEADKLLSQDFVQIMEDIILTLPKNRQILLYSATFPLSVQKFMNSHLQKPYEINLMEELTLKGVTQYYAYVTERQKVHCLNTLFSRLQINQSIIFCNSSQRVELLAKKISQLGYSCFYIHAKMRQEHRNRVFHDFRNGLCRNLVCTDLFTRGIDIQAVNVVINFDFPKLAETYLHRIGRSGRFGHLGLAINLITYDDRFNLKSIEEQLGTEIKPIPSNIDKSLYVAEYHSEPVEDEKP
Sequence of UniProt Q13620 (Q13620 whole entry, looked up): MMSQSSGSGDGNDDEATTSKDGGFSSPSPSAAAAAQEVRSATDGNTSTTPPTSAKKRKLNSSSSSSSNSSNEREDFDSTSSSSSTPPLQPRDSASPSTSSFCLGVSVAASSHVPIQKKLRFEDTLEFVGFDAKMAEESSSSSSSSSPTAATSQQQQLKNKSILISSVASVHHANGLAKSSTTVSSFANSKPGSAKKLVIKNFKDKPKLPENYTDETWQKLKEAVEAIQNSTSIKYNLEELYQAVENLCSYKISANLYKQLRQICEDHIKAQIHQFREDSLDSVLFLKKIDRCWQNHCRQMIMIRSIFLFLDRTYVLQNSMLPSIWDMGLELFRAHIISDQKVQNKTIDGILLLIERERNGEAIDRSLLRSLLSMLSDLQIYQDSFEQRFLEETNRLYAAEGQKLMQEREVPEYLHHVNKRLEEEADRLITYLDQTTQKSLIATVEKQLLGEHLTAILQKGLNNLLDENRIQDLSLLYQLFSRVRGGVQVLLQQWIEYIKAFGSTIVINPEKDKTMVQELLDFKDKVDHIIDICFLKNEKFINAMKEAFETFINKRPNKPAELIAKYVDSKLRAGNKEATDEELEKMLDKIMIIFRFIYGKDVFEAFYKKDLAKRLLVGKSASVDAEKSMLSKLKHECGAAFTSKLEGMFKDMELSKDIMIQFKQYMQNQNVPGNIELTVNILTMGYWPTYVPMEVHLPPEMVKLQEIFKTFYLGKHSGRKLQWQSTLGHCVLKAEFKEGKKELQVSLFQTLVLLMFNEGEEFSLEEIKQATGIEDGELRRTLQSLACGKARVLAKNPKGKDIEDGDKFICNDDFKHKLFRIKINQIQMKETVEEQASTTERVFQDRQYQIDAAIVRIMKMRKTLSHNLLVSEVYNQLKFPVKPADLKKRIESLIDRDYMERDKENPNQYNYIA
Sequence of UniProt Q7L2E3 (Q7L2E3 whole entry, looked up): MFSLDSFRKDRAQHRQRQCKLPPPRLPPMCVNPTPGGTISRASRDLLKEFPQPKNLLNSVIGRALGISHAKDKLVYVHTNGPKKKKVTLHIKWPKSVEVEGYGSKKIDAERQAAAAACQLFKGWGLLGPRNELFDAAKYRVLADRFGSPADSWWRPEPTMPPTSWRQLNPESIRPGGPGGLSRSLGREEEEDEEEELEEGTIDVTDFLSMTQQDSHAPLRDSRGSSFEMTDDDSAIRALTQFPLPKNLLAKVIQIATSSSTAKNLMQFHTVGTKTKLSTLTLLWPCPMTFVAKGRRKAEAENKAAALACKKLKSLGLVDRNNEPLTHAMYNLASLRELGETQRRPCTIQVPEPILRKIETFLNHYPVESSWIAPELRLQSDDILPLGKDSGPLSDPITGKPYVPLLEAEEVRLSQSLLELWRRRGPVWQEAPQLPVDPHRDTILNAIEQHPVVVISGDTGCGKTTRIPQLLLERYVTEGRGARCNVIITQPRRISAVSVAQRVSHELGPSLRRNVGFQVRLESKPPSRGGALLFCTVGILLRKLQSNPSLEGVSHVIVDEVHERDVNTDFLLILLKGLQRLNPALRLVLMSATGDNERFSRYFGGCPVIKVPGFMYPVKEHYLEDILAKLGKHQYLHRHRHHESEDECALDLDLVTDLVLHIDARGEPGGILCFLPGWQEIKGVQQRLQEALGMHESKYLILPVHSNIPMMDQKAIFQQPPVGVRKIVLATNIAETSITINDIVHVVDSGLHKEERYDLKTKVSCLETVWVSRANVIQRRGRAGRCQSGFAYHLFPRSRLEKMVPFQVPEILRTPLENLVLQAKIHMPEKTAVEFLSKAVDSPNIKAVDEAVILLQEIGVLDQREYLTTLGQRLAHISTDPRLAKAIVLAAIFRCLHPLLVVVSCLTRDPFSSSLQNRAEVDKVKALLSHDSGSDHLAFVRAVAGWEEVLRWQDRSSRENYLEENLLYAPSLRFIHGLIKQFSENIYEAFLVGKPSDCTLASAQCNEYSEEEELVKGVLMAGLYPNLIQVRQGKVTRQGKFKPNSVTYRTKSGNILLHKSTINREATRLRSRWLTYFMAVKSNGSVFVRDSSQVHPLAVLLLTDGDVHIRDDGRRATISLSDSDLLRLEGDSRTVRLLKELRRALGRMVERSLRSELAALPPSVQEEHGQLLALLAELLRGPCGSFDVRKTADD

Target	probe-labelled cysteine peptide fold change
DIAPH1_O60610_964_LQFSEQVENIKPEIVSVTAACEELR (UniProt O60610)	0.176
DDX6_P26196_324_VHCLNTLFSR (UniProt P26196)	0.158
DTWD2_Q8NBA8_143_FSEERDPELSTVCR (UniProt Q8NBA8)	0.148
DHRS9_Q9BPW9_60_GFHVIAACLTESGSTALK (UniProt Q9BPW9)	0.105
DYNC1LI2_O43237_104_CNVWILDGDLYHK<|>DYNC1LI1_Q9Y6G9_117_CNVWILDGDLYHK (UniProt Q9Y6G9+O43237)	-0.0068
DUSP23_Q9BVJ7_95_GEAVGVHCALGFGR (UniProt Q9BVJ7)	-0.00709
DCTPP1_Q9H773_110_CRVDLPLAVLSK (UniProt Q9H773)	-0.361
DMXL2_Q8TDJ6_62_HGNIQVSCVECSNQQGR (UniProt Q8TDJ6)	-0.159
DNMT1_P26358_580_HAQFVVEQVESYDEAGDSDEQPIFLTPCMR (UniProt P26358)	0.0642
CRIP1_P50238_56_TLTSGGHAEHEGKPYCNHPCYAAMFGPK (UniProt P50238)	-0.889
DYNC1H1_Q14204_3573_WQASSLPADDLCTENAIMLK (UniProt Q14204)	-0.0171
CPT2_P23786_512_CSEAFVREPSR (UniProt P23786)	-0.197
DDX3X_O00571_128_WCDKSDEDDWSK (UniProt O00571)	-0.422
CRYBG1_Q9Y4K1_594+609_EVQLPTCHSNEPEVVSVASCAPPQEEVLGNEHSHCTAELAAK (UniProt Q9Y4K1)	-0.0918
CTSB_P07858_93_EQWPQCPTIK (UniProt P07858)	-0.026
DDX17_Q92841_166+199_GGDVCPKPVFAFHHANFPQYVMDVLMDQHFTEPTPIQCQGFPLALSGR (UniProt Q92841)	-0.612
DHX30_Q7L2E3_286_LSTLTLLWPCPMTFVAK (UniProt Q7L2E3)	-0.558
DBNL_Q9UJU6_97_KGACASHVSTMASFLK (UniProt Q9UJU6)	-0.0713
DLGAP5_Q15398_129_YRPDMPCFLLSNQNAVK (UniProt Q15398)	-0.299
DCP2_Q8IU60_391_KLQDNFETDAVYDLPSSSEDQLLEHAEGQPVACNGHCK (UniProt Q8IU60)	-0.209

Target	probe-labelled cysteine peptide fold change
DDX28_Q9NUL7_360_LHCIMPHVK (UniProt Q9NUL7)	-0.061
CUL4B_Q13620_297_CWQNHCR (UniProt Q13620)	0.0567
DOK3_Q7L591_493_KGPAPCDRP (UniProt Q7L591)	-0.0118
DSTN_P60981_39_AVIFCLSADK (UniProt P60981)	-0.0558
DCP1A_Q9NPI6_39_QHDPYITSIADLTGQVALYTFCPK (UniProt Q9NPI6)	0.179
DENR_O43583_44_VLYCGVCSLPTEYCEYMPDVAK (UniProt O43583)	-0.0798
CSTF2_P33240_62_GYGFCEYQDQETALSAMR (UniProt P33240)	-0.512
DCLRE1C_Q96SD1_34_AYFLSHCHK (UniProt Q96SD1)	0.0604
DCAF10_Q5QP82_412_NSLEVVTPEVLGESDHGNCITSLQLHPK (UniProt Q5QP82)	0.152
DDB2_Q92466_322_VYSASQWDCPLGLIPHPHR (UniProt Q92466)	0.0907
CTNNA2_P26232_792_IALYCHQLNICSK (UniProt P26232)	-0.0111
DYNC1H1_Q14204_4644_GVAVLCTE (UniProt Q14204)	0.0055
DOK3_Q7L591_323_LPELTRPQPCPLPR (UniProt Q7L591)	0.463
CTNNA1_P35221_772_TIADHCPDSACK (UniProt P35221)	-0.0482
CSMD2_Q7Z408-3_2_CDAHLR (UniProt Q7Z408)	-0.56
DENND4B_O75064_180_GEGTPHTYCR (UniProt O75064)	0.0109
CRYZL1_O95825_177_VISTACSLEDK (UniProt O95825)	0.0726
DIP2B_Q9P265_1282_TCVVVAEERPR<|>DIP2C_Q9Y2E4_1263_TCVVVAEERPR (UniProt Q9Y2E4+Q9P265)	0.0276
DIAPH1_O60610_1227_AGCAVTSLLASELTK (UniProt O60610)	-0.0516
